Screens deposited in PubChem by several laboratories.
EP2 modulator = EP2 receptor (human) modulation; P43116; EP2-expressing cells, cAMP HTRF FRET, PGE2 co-stimulation; induction, % at 25 µM; actives 0.83% (n = 260,000); AID 940;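 active means compounds whose cAMP rise, as percent of the full-agonist control response, exceeds 60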;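 further: rat C6 glioma line stably carrying human EP2 under a CMV promoter; the protocol text gives 20 µM as final concentration; 100% = response of wells given 1 µM PGE2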
Target sequence (P43116 whole entry, looked up): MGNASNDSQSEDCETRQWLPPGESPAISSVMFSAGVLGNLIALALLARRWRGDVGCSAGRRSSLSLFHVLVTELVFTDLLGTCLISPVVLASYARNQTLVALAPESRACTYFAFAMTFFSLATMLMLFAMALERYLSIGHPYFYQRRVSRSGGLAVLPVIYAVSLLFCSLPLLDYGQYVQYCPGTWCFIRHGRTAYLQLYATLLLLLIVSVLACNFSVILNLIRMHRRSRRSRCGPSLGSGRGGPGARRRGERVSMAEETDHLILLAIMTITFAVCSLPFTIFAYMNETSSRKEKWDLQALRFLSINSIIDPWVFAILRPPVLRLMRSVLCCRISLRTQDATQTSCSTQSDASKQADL
EP2 antag = inhibitors of human EP2 prostaglandin E2 receptor; C6 glioma cells expressing human EP2, cAMP TR-FRET; cells stimulated with saturating PGE2; AID 1422; inhibition, % at 25 µM; actives 0.52% (n = 260,000);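 active means percent inhibition above 40 after rounding to a whole number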;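 further: rat C6 glioma host cells with rolipram phosphodiesterase inhibitor present; the protocol text gives 20 µM as final concentration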
CHT allo act = allosteric activators of human choline transporter CHT | Q9GZV3 | CHT-expressing cells, membrane potential dye, choline EC20; active compounds read high; LV-AA mutant CHT in HEK293 cells | actives 0.49% (n = 310,000) | B-score at 10 µM;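 active means initial fluorescence not abnormally high and integrated response B-score, plate-corrected, over 3 SD above library mean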
CHT inh = inhibits the human high affinity choline transporter. Q9GZV3. CHT-expressing cells, membrane potential dye, choline response; active compounds read low. B-score at 10 µM. actives 0.86% (n = 310,000). AID 488975;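 active means B-score over 3 SD under the library average, and starting fluorescence ratio not unusually high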;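 further: choline stimulus applied at its EC90 after an EC20 pre-addition; B-score computed on integrated fluorescence ratio after choline addition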
EP2 cAMP induct = human EP2 receptor cAMP induction, negative in counter-screens | calls only at 20 µM (by protocol) | C6 glioma EP2 cells, cAMP HTRF induction; plus low (about EC15) PGE2 agonist | shares compounds with EP2 modulator | actives 47% (n = 1,300) | AID 1080;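 active means cAMP induction above 50% in the main assay while under 30% in all four parallel counter assays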;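 further: rat C6 glioma cells stably expressing human EP2 receptor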
Active calls of the source: *. Only some compounds are listed: those with a hit (about 2% of all), similar ones and a draw of the others.

Screening Cc1c(C(c2cccc([N+](=O)[O-])c2O)c2c(C)n(C)n(-c3ccccc3)c2=O)c(=O)n(-c2ccccc2)n1C returned EP2 modulator 9, EP2 antag 4, CHT allo act inactive and CHT inh inactive.
CCOC(=O)c1c(NC(=O)c2ccncc2)sc(C)c1C was read as EP2 modulator 74*, EP2 antag 7, CHT allo act inactive, CHT inh inactive and EP2 cAMP induct active.
Screening O=C(CN1CCn2cnnc2C1)N1CCc2ccccc21 returned EP2 modulator -11.
Screening COc1ccc(-c2cc(-c3n[nH]c(=S)n3-c3cccc4ccccc34)[nH]n2)cc1 returned EP2 modulator 67*, EP2 antag 4, CHT allo act inactive, CHT inh inactive and EP2 cAMP induct inactive.
Screening O=c1[nH]c2ccc(S(=O)(=O)N3CCCCC3)cc2[nH]1 returned EP2 modulator 10, EP2 antag 24, CHT allo act inactive and CHT inh inactive.
For O=C(Cc1ccc(-n2cnnn2)cc1)N1CCCC1c1nc2ccccc2[nH]1 (stereo unspecified) the results were EP2 modulator -34 and EP2 antag 3.
Screening COc1ccc(N2C(=O)N(Cc3ccc(C)cc3)c3ccccc3S2(=O)=O)cc1 returned EP2 modulator 79*, EP2 antag 4, CHT allo act inactive, CHT inh inactive and EP2 cAMP induct active.
Screening CCOC(=O)c1c(NC(=O)c2c(Br)cnn2CC)sc(C)c1C returned EP2 modulator 73*, EP2 antag 14, CHT allo act inactive, CHT inh inactive and EP2 cAMP induct active.
For COC(=O)[C@H](Cc1ccccc1)NC(=O)O[C@@H]1C(=O)c2cc(OC)ccc2O[C@H]1c1ccc(OC)c(Br)c1 the results were EP2 modulator 12, CHT allo act inactive and CHT inh inactive.
Screening N#Cc1cc2c(nc1SC(C(=O)O)c1ccccc1)CCCC2 (stereo unspecified) returned EP2 modulator 24 and EP2 antag 10.
COc1ccc(N2CCN(C(=O)C3CCCN(c4ncnc5c4nc4n5CCCCC4)C3)CC2)cc1 (stereo unspecified) was read as CHT allo act inactive and CHT inh inactive.
For Cc1ccc(NCc2n[nH]c(=S)n2Cc2ccccc2)cc1Cl the results were EP2 modulator 55, EP2 antag 6 and EP2 cAMP induct inactive.
CNc1ncc(CN(Cc2ccc(OC)c(OC)c2)CC2CCCO2)cn1 (stereo unspecified) was read as EP2 modulator 4 and EP2 antag 9.
Screening CCn1c(COc2ccc(Cl)cc2)nnc1SCC(=O)Nc1ccc2c(c1)OCO2 returned EP2 modulator 65*, EP2 antag 9, CHT allo act inactive, CHT inh inactive and EP2 cAMP induct inactive.
`N=C(N)SCc1nc2ccccn2c1Br` gave EP2 modulator -29, EP2 antag 2, CHT allo act inactive and CHT inh inactive.
For O=C(/C=C/Nc1ccccc1Oc1ccccc1)c1ccco1 the results were EP2 modulator 65*, EP2 antag 8, CHT allo act inactive, CHT inh inactive and EP2 cAMP induct inactive.
Screening Cc1nccn1-c1ccc(CN(Cc2ccc3c(c2)OCO3)CC(C)O)cc1 (stereo unspecified) returned EP2 modulator -91 and EP2 antag 4.
Screening CCOCCCNc1c(C)c(C)nc2c(-c3ccc(OC)cc3)c(C)nn12 returned EP2 modulator -23 and EP2 antag 8.
`CC1CCCN(C(=O)CSc2cnc3ccccc3n2)C1` (stereo unspecified) gave EP2 modulator 68*, EP2 antag 16, CHT allo act inactive, CHT inh inactive and EP2 cAMP induct inactive.
For Cc1ccc(-n2cc(-c3ccccc3)c3c(N4CCOCC4)ncnc32)cc1 the results were EP2 modulator 69*, EP2 antag 12 and EP2 cAMP induct inactive.
Screening Cc1nc2ccccc2nc1SCC(=O)N1CCC(C)CC1 returned EP2 modulator 65*, EP2 antag 16, CHT allo act inactive, CHT inh inactive and EP2 cAMP induct inactive.
Screening COc1ccc(CN2C(=O)CN=C2Nc2cc(C)ccc2C)cc1 returned EP2 modulator 70*, EP2 antag 10, CHT allo act inactive, CHT inh inactive and EP2 cAMP induct inactive.
`CN(C)Cc1ccccc1Sc1cccc2ccccc12` gave EP2 modulator 75*, EP2 antag 8, CHT allo act inactive, CHT inh inactive and EP2 cAMP induct active.
